Experimental data taken from PubChem BioAssay.
Calls of active or inactive are those of the source. Unless noted, no rule for the calls is given here.

Columns and labels:
[1] = tested on: Wnt5a (protein binding on small-molecule microarray); test: Wnt5a binders on small-molecule microarray, primary screen, biophysical, 635/667 nm fluorescence (AID 1142); settings: 635 nm fluorescence, higher = more signal;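 also: fluorescence read at 667 nm with signal to noise per printed feature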
[2] = cell viability in Huh7 cells, primary screen, cytotoxicity control for HCV replication inhibitor project, CellTiter-Glo luminescence, basal, 48 h (AID 1143); settings: Huh7 HCV replicon, higher = more signal, called active from +8 up or from −8 down;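 also: Huh7 hepatoma cells carrying a hepatitis C replication reporter with no stimulus; test concentration not given here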
[3] = P. aeruginosa biofilm formation inhibitors, primary screen, PAO1 strain, BacTiter-Glo luminescence, LB-PBS (AID 1144); settings: 12 h, higher = more signal
[4] = CREB reporter modulators without forskolin, primary screen, cell-based, PC12, CRE-LacZ reporter, unstimulated (AID 1145); settings: no forskolin, luminescence, 4.5 h, higher = more signal, called active from +8 up or from −8 down
[5] = CREB reporter modulators under forskolin, primary screen, cell-based, PC12, CRE-LacZ reporter, forskolin-stimulated (AID 1146); settings: luminescence, 4.5 h, higher = more signal, called active from +8 up or from −8 down;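 also: PC12 cells with 6xCRE LacZ reporter stimulated by forskolin 10 µM; beta-galactosidase reporter signal reflecting CREB driven transcription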
[6] = target: Streptavidin (Streptomyces avidinii) (UniProt P22629); test: streptavidin binders on small-molecule microarray, primary screen, artefact control for SMM compound annotation, biophysical, 635/667 nm fluorescence (AID 1147); settings: streptavidin binding, higher = more signal;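 also: signal reflects streptavidin binding to arrayed compounds as a control protein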
[7] = small-molecule binders of probe aInhba, primary screen, biochemical, small-molecule microarray, 635/667 nm fluorescence (AID 1148); settings: higher = more signal;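 also: score merges 667nm spot fluorescence with signal-to-noise for antibody binding to printed compounds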
[8] = target: Torsin-1A (Homo sapiens) (UniProt O14656); test: torsin A binders from cell lysate, primary screen, small-molecule microarray, wild-type, 635/667 nm (AID 1149); settings: COS7 hTOR1A-WT lysate, 635 nm fluorescence, higher = more signal
[9] = target: Torsin-1A (Homo sapiens) (UniProt O14656); test: small-molecule binders of mutant TOR1A in lysate, primary screen, cell lysate, small-molecule microarray, COS7 lysate, 635/667 nm fluorescence (AID 1150); settings: COS7 hTOR1A mutant lysate, 635 nm fluorescence, higher = more signal;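 also: score pools 667 nm emission and signal to noise measuring lysate protein binding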
[10] = tested on: Sonic hedgehog protein (Shh); test: small-molecule binders of Shh protein, primary screen, biochemical, small-molecule microarray, 635/667 nm fluorescence (AID 1151); settings: small-molecule microarray binding, 635 nm fluorescence; higher = more signal;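 also: Shh protein binding to compounds spotted on small-molecule microarray slides; score combines spot fluorescence intensity with signal-to-noise across triplicate slides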
[11] = E. coli DRC41 culture turbidity changes, primary screen, E. coli filamentation inducer project, strain DRC41, OD650, 48 h (AID 1152);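 also: E. coli MC1000 strain DRC41 lacking acrAB efflux pump and sulA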; settings: E. coli DRC41 (acrAB sulA), higher = more signal, called active from +8 up or from −8 down
[12] = small-molecule binders of probe aLefty1, primary screen, biochemical, small-molecule microarray, 635/667 nm fluorescence (AID 1153); settings: higher = more signal;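 also: score merges spot fluorescence with signal-to-noise ratio from the scanned slide images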
[13] = PSAC antagonists in infected red cells, primary screen, cell-based, P. falciparum Indochina, OD700, 1 h (AID 1154); settings: P. falciparum Indochina infected RBC osmotic lysis, higher = more signal, called active from +8 up or from −8 down
[14] = PSAC antagonists in infected red cells, primary screen, cell-based, P. falciparum Indochina, OD700, 2 h (AID 1155);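 also: lysis reports solute entry through the parasite surface anion channel PSAC; channel blockers reduce lysis of infected cells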; settings: P. falciparum Indochina infected erythrocytes, osmotic lysis OD700; higher = more signal, called active from +8 up or from −8 down
[15] = osmotic lysis modulators in infected erythrocytes, primary screen, PSAC antagonist project, cell-based, P. falciparum Indochina, OD700, 3 h (AID 1156); settings: higher = more signal, called active from +8 up or from −8 down
[16] = PSAC antagonists in infected red cells, primary screen, cell-based, P. falciparum Indochina, OD700, 18 h (AID 1157); settings: P. falciparum Indochina infected erythrocytes, osmotic lysis OD700, 18 h; higher = more signal, called active from +8 up or from −8 down
[17] = modulators of S6 phosphorylation in cells, primary screen, cell-based, A549, cytoblot, luminescence, serum-stimulated (AID 1158); settings: A549 phospho-S6 cytoblot, 5 h, higher = more signal;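 also: serum-stimulated A549 lung adenocarcinoma cells; signal is phosphorylated S6 detected by cytoblot immunostaining with HRP secondary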
[18] = target: NADPH oxidase 2 (Homo sapiens) (UniProt P04839); test: NOX2-dependent H2O2 signal modulators, primary screen, NOX inhibitor project, cell-based, HEK293-NOX2, PMA-stimulated, Amplex Red fluorescence (AID 1159); settings: 45 min, higher = more signal, called active from +8 up or from −8 down; also: test concentration not given here
[19] = target: NADPH oxidase 4 (Homo sapiens) (UniProt Q9NPH5); test: NOX4-dependent H2O2 signal modulators, primary screen, NOX inhibitor project, cell-based, HEK293-NOX4, tetracycline-induced, Amplex Red fluorescence (AID 1160); settings: 45 min, higher = more signal, called active from +8 up or from −8 down
[20] = target: NADPH oxidase 5 (Homo sapiens) (UniProt Q96PH1); test: NOX5-dependent H2O2 signal modulators, primary screen, NOX inhibitor project, cell-based, HEK293-NOX5, Amplex Red fluorescence (AID 1161); settings: HEK293-NOX5, ionomycin, 45 min, higher = more signal
NADPH oxidase 5 (Homo sapiens), sequence (Q96PH1 whole entry, looked up): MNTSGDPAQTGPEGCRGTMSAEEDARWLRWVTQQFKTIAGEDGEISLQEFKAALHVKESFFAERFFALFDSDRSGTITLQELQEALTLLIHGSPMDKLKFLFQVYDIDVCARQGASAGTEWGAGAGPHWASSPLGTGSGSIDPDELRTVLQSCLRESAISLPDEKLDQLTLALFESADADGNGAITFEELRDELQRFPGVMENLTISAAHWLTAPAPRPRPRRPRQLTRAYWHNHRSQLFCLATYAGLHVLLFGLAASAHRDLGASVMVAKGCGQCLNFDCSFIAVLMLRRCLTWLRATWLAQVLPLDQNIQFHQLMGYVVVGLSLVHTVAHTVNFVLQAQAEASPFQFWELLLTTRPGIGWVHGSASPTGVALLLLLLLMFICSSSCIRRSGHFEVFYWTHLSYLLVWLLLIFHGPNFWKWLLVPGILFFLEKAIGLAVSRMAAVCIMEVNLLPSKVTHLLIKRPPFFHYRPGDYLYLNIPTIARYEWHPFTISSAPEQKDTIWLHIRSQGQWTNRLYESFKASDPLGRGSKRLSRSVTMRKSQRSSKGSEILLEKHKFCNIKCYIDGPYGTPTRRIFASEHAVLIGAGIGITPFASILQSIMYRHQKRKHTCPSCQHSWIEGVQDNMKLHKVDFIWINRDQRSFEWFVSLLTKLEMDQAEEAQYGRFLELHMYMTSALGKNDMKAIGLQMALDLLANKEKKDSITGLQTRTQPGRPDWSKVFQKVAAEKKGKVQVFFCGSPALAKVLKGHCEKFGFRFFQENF

Torsin-1A (Homo sapiens), sequence (O14656 whole entry, looked up): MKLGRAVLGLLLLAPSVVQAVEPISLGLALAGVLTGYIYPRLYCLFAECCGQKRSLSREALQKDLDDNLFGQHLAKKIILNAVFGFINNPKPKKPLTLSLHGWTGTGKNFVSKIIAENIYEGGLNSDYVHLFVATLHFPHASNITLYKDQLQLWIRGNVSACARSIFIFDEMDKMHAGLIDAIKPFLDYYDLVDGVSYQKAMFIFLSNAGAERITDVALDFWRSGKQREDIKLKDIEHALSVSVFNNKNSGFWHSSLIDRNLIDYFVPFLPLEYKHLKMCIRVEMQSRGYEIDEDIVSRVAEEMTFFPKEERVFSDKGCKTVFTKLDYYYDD
Streptavidin (Streptomyces avidinii), sequence (P22629 whole entry, looked up): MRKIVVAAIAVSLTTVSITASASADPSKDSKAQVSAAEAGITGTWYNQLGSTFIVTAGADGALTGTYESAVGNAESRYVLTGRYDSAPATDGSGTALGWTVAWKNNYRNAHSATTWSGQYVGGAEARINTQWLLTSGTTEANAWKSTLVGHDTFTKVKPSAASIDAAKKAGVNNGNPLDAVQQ
NADPH oxidase 2 (Homo sapiens), sequence (P04839 whole entry, looked up): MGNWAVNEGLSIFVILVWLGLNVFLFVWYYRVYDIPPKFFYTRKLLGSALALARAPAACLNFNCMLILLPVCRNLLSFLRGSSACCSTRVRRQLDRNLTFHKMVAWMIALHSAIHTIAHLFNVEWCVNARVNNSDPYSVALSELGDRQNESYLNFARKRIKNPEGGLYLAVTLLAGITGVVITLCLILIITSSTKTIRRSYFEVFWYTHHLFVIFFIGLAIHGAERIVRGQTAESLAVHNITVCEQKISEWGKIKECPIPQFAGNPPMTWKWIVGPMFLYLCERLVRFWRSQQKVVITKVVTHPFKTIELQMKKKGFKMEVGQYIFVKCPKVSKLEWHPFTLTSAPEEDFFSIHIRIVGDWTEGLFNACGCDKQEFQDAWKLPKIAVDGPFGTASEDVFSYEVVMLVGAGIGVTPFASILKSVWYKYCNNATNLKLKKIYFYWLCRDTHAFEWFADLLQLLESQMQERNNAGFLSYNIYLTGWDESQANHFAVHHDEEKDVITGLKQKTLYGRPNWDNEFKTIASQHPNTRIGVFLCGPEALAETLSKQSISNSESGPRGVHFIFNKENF
NADPH oxidase 4 (Homo sapiens), sequence (Q9NPH5 whole entry, looked up): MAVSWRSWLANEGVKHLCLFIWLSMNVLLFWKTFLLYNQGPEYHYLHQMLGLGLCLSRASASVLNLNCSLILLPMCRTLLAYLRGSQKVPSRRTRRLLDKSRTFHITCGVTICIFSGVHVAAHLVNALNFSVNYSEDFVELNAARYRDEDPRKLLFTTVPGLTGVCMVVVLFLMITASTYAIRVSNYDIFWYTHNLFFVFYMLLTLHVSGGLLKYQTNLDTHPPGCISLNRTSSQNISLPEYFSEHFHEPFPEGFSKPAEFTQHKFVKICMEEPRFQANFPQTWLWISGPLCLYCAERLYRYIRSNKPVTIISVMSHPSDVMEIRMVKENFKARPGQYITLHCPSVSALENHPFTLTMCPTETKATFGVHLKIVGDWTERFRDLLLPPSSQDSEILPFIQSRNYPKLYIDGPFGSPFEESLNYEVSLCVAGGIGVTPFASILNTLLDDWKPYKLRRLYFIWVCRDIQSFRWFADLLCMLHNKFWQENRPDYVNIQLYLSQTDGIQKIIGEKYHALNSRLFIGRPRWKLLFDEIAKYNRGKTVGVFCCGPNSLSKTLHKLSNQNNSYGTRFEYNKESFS

SMILES | composite z-score [1] | z-score [2] | z-score [3] | z-score [4] | z-score [5] | composite z-score [6] | composite z-score [7] | composite z-score [8] | composite z-score [9] | composite z-score [10] | z-score [11] | composite z-score [12] | z-score [13] | z-score [14] | z-score [15] | z-score [16] | z-score [17] | z-score [18] | z-score [19] | z-score [20]
O=C1C[C@@](C(=O)O)(c2ccc([N+](=O)[O-])cc2)[C@@H](c2ccc(CO)cc2)N1C1CCCCC1 | 0.239 | -3.27 (inactive) | 0.381 (inactive) | -0.179 (inactive) | -0.337 (inactive) | 0.856 | -0.0645 | 0.298 | 0.371 | 0.478 | -0.485 (inactive) | 0.0984 | 5.95 (inactive) | 0.732 (inactive) | 2.38 (inactive) | 0.646 (inactive) | 0.197 | -0.127 (inactive) | -1.27 (inactive) | 0.369
COCCOC(=O)N1C(=O)[C@@]2(c3cc(C#CCCO)ccc31)[C@H](C(N)=O)[C@H]1C(=O)O[C@H](c3ccccc3)[C@H](c3ccccc3)N1[C@@H]2c1ccccc1OCCO | 0.119 | -3.54 (inactive) | 0.00875 (inactive) | 0.0695 (inactive) | -0.29 (inactive) | 0.612 | 0.017 | 0.69 | 0.791 | 1.13 | -0.3 (inactive) | -0.147 | 12.2 (active) | 2.47 (inactive) | 1.99 (inactive) | 0.68 (inactive) | 1.02 | 1.51 (inactive) | 0.755 (inactive) | 0.594
COc1ccc(C(O)C2C=CC3C(=O)NC(=O)C3N2Nc2ccc(Cl)cc2Cl)c2ccccc12 (stereo not given) | -0.181 | -1.74 (inactive) | -1.13 (inactive) | 1.01 (inactive) | -0.525 (inactive) | 0.767 | -0.0757 | -0.392 | 0.275 | 0.461 | -0.866 (inactive) | 0.379 | 2.37 (inactive) | 1.44 (inactive) | -0.46 (inactive) | 1.78 (inactive) | -0.101 | -0.0689 (inactive) | -5.63 (inactive) | -1.58
C=CCOC(=O)[C@H]1[C@@H]2C(=O)O[C@@H](c3ccccc3)[C@@H](c3ccccc3)N2[C@@H](c2ccc(OCCOC(=O)[C@@H]3C[C@@H]4C(=O)N[C@@H](CCCCNC(C)=O)C(=O)N4[C@@H]3c3cccc(OCCO)c3)cc2)[C@]12C(=O)Nc1ccccc12 | 0.455 | -0.08 (inactive) | -0.295 (inactive) | -0.118 (inactive) | -0.656 (inactive) | -0.35 | -0.0342 | 1.2 | 1.3 | 1.54 | -0.637 (inactive) | 0.082 | 3.6 (inactive) | 1.34 (inactive) | 2.28 (inactive) | 0.621 (inactive) | -0.52 | 1.83 (inactive) | 1.4 (inactive) | 0.618
CCCN1C(=O)[C@@]2(c3ccc([N+](=O)[O-])cc3)CC(=O)N(CC34CC5CC(CC(C5)C3)C4)[C@@H]2c2ccc(CO)cc21 | -0.347 | -0.0818 (inactive) | 0.312 (inactive) | 0.272 (inactive) | 1 (inactive) | -0.192 | 0.0588 | -1.21 | 0.019 | 0.102 | -0.803 (inactive) | 0.334 | 0.336 (inactive) | 0.0149 (inactive) | 0.519 (inactive) | -0.312 (inactive) | -0.574 | 0.658 (inactive) | 0.148 (inactive) | 0.631
C=CCOC(=O)[C@H]1[C@@H]2C(=O)O[C@@H](c3ccccc3)[C@@H](c3ccccc3)N2[C@@H](c2ccc(OCCOC(=O)[C@H]3C[C@H]4C(=O)N[C@@H](CC(C)C)C(=O)N4[C@H]3c3ccc(O)cc3)cc2)[C@]12C(=O)Nc1ccccc12 | 0.809 | -0.351 (inactive) | -1.22 (inactive) | -0.26 (inactive) | 0.146 (inactive) | 0.137 | 0.0544 | 0.739 | 1.18 | 2.06 | 0.324 (inactive) | 0.13 | 1.64 (inactive) | 0.998 (inactive) | 3.83 (inactive) | 0.964 (inactive) | 0.758 | 1.2 (inactive) | 0.776 (inactive) | 1.4
O=C1O[C@@H](c2ccccc2)[C@@H](c2ccccc2)N2[C@@H](c3ccc(OCCO)cc3)[C@]3(C(=O)Nc4ccc(C#CC5(O)CCCCCC5)cc43)[C@@H](C(=O)Nc3nc4ccccc4s3)[C@H]12 | 0.41 | -1.6 (inactive) | -0.213 (inactive) | 0.685 (inactive) | -0.0048 (inactive) | 1.44 | 0.0945 | 1.14 | 0.985 | 1.11 | 0.219 (inactive) | -0.0061 | 2.63 (inactive) | 1.76 (inactive) | 0.626 (inactive) | 1.96 (inactive) | 0.693 | 1.2 (inactive) | -1.33 (inactive) | 0.52
COC(=O)[C@@]1(Cc2ccc(F)cc2)[C@H]2c3cc(C(=O)N(C)C)n(C)c3C[C@H]2CN1C(=O)c1ccccc1 | 0.418 | -0.771 (inactive) | -0.259 (inactive) | 0.0007 (inactive) | -0.339 (inactive) | 0.069 | 0.395 | -0.0772 | 0.814 | -0.34 | -1.18 (inactive) | 0.113 | 0.404 (inactive) | 0.149 (inactive) | -0.898 (inactive) | 0.545 (inactive) | -0.8 | 0.323 (inactive) | -0.0748 (inactive) | -0.552
